Among the data in PubChem BioAssay (NCATS) are Potency values, retold here.

The structures appear in SMILES notation. Records with an inconclusive call do not appear. Entries that show only a call come without a potency. Activity calls are given as the source filed them. Calls come from the whole dose curve; as a rule, active = well fitted inhibition curve with a large enough effect; inconclusive = small, poorly fitted or top-dose-only effect; inactive = flat fitted curve, though single readings scatter.

In one assay the test system is CP185. Briefly: qHTS profiling for inhibitors of Plasmodium falciparum proliferation (AID 504749). Note: nearly all actives have a fitted effect of over 60% in size. The conditions noted are these: P. falciparum in erythrocytes, SYBR Green DNA, 72 h; series mostly up to 28.7 µM. In a few lines:
(§1)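 Parasite proliferation within erythrocytes, 72 h exposure. Endpoint: SYBR Green I fluorescence after overnight lysis at room temperature. Controls: 0.29 uM artemisinin, DMSO.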
Turning to `COC(=O)CCC[N+](C)(C)C`, the Potency result is “inactive”.

For `[O]=[Bi][O][Bi]=[O]`, the Potency result was “inactive”.

For `C[C@]12CC[C@@H]3c4ccc(OC(=O)c5ccccc5)cc4CC[C@H]3[C@@H]1CC[C@@H]2O`, the Potency entry was “inactive”.

For the compound `Cc1ccc(C(C)(C)c2ccc(C)cc2)cc1`, the Potency result was “inactive”.

For the compound `FC(F)OC(Cl)C(F)(F)F` (stereo not given), the Potency entry is “inactive”.

For the compound `CC(CCc1ccc(O)cc1)NCC(O)c1ccc(O)cc1` (stereo not given), the Potency result was “inactive”.

As for `CC1=C(/C=C/C(C)=C/C=C/C(C)=C/C(=O)Oc2c(C)c(C)c3c(c2C)CC[C@@](C)(CCC[C@H](C)CCC[C@H](C)CCCC(C)C)O3)C(C)(C)CCC1`, the Potency entry is “inactive”.

`O=P(O)(O)OP(=O)(O)OP(=O)(O)O`: the Potency result is “inactive”.

In the case of `CO/N=C(\C(=O)N[C@@H]1C(=O)N2C(C(=O)[O-])=C(C[n+]3cccc4c3CCC4)CS[C@H]12)c1csc(N)n1`, the Potency entry was “inactive”.

With `CCCCCCCCCCCC(=O)OCC(O)CO` (stereo not given), the Potency entry was “inactive”.

For `CS(=O)(=O)OCC(O)C(O)COS(C)(=O)=O` (stereo not given), the Potency entry was “inactive”.

As for `CC1=CC(=O)NS(=O)(=O)O1`, the Potency entry was “inactive”.

As for `O=C(O)CCCC/C=C(\c1ccccc1)c1cccnc1`, the Potency result was “inactive”.

For `CCN(CC)C(=S)S`, the Potency result is “inactive”.

Consider `C[Se]CC[C@H](N)C(=O)O`, for which the Potency result was “inactive”.

Take `CC(C)[C@H](N)C(=O)OCC(CO)OCn1cnc2c(=O)[nH]c(N)nc21` (stereo not given in full): the Potency result was “inactive”.

For the next assay, the system named is CP191. Described as above. The conditions noted are these: P. falciparum in erythrocytes, SYBR Green DNA, 72 h; series mostly up to 28.7 µM. Put shortly: as §1
As to `CCN(CC)C(=O)c1cccnc1`, the Potency entry is “inactive”.

As for `CNC(=O)C[C@@H](N)C(=O)N[C@@H](C(=O)N[C@@H]1C(=O)N2[C@@H]1SC(C)(C)[C@@H]2C(=O)O)c1ccc(O)cc1`, the Potency result is “inactive”.

As for `CCCCCCCCCCCCCCCCCC(=O)OCC(C)O` (stereo not given), the Potency result is “inactive”.

With `NC(=S)NS(=O)(=O)c1ccc(N)cc1`, the Potency result is “inactive”.

On to `N=C(N)n1cccn1`, for which the Potency entry is “inactive”.

Take `Nc1ncnc2c1ncn2CCOCP(=O)(O)O`: the Potency result is “inactive”.

Regarding `CCC(C(=O)NC(N)=O)c1ccccc1` (stereo not given), the Potency entry is “inactive”.

For the compound `CC(C)CCC[C@@H](C)[C@H]1CC[C@H]2[C@@H]3CC=C4C[C@@H](O)CC[C@]4(C)[C@H]3CC[C@]12C`, the Potency result is “inactive”.

For the compound `CC1=CCC2CC1C2(C)C` (stereo not given), the Potency entry is “inactive”.

For `NC(N)=O`, the Potency entry was “inactive”.

Turning to `Cc1ncc(C[n+]2csc(CCOP(=O)(O)OP(=O)(O)O)c2C)c(N)n1`, the Potency result is “inactive”.

Regarding `Nc1nc(=O)n([C@@H]2CS[C@H](CO)O2)cc1F`, the Potency result was “inactive”.

As for `CCOC(=O)[C@@H](N)CS`, the Potency entry is “inactive”.

Turning to `OCC(O)CO`, the Potency result was “inactive”.

Regarding `O=C1c2ccccc2C(=O)C1c1ccc(F)cc1`, the Potency result was “inactive”.

Turning to `O=C(O)COc1ccccc1/C=N/NC(=O)c1ccncc1`, the Potency result is “inactive”.

In the case of `Cc1cccc(C)c1NC(=O)C1CCCCN1C` (stereo not given), the Potency entry was “inactive”.

For `CCC(C)[C@@H](N)C(=O)O` (stereo not given in full), the Potency result was “inactive”.

For `CC(C)(Oc1ccc(C2CCCc3ccccc32)cc1)C(=O)O` (stereo not given), the Potency entry was “inactive”.

`CC(CC=O)CCCC(C)(C)O` (stereo not given): the Potency result is “inactive”.

With `S=C1SCN(Cc2ccccc2)CN1Cc1ccccc1`, the Potency entry was “inactive”.

In the case of `CC(C)Cc1ccc([C@@H](C)C(=O)NS(C)(=O)=O)cc1`, the Potency entry is “inactive”.

For `COc1cc2c(cc1OC)[C@@H](Cc1cc(OC)c(OC)c(OC)c1)[N+](C)(CCCOC(=O)CC/C=C/CCC(=O)OCCC[N+]1(C)CCc3cc(OC)c(OC)cc3[C@H]1Cc1cc(OC)c(OC)c(OC)c1)CC2` (stereo not given in full), the Potency entry is “inactive”.

As for `COC(=O)CCC[N+](C)(C)C`, the Potency entry is “inactive”.

With `[O]=[Bi][O][Bi]=[O]`, the Potency entry was “inactive”.

For `C[C@]12CC[C@@H]3c4ccc(OC(=O)c5ccccc5)cc4CC[C@H]3[C@@H]1CC[C@@H]2O`, the Potency result is “inactive”.

For `Cc1ccc(C(C)(C)c2ccc(C)cc2)cc1`, the Potency result was “inactive”.

Consider `FC(F)OC(Cl)C(F)(F)F` (stereo not given), for which the Potency result is “inactive”.

Take `CC(CCc1ccc(O)cc1)NCC(O)c1ccc(O)cc1` (stereo not given): the Potency entry is “inactive”.

Consider `CC1=C(/C=C/C(C)=C/C=C/C(C)=C/C(=O)Oc2c(C)c(C)c3c(c2C)CC[C@@](C)(CCC[C@H](C)CCC[C@H](C)CCCC(C)C)O3)C(C)(C)CCC1`, for which the Potency result was “inactive”.

On to `O=P(O)(O)OP(=O)(O)OP(=O)(O)O`, for which the Potency entry is “inactive”.

As to `CO/N=C(\C(=O)N[C@@H]1C(=O)N2C(C(=O)[O-])=C(C[n+]3cccc4c3CCC4)CS[C@H]12)c1csc(N)n1`, the Potency result was “inactive”.

Consider `CCCCCCCCCCCC(=O)OCC(O)CO` (stereo not given), for which the Potency result is “inactive”.

Turning to `CS(=O)(=O)OCC(O)C(O)COS(C)(=O)=O` (stereo not given), the Potency entry is “inactive”.

In the case of `CC1=CC(=O)NS(=O)(=O)O1`, the Potency result is “inactive”.

As for `O=C(O)CCCC/C=C(\c1ccccc1)c1cccnc1`, the Potency result is “inactive”.

As for `CCN(CC)C(=S)S`, the Potency entry was “inactive”.

For `C[Se]CC[C@H](N)C(=O)O`, the Potency result is “inactive”.

On to `CC(C)[C@H](N)C(=O)OCC(CO)OCn1cnc2c(=O)[nH]c(N)nc21` (stereo not given in full), for which the Potency entry is “inactive”.
